Compound activity (PubChem BioAssay)
ELG1 repair inh: inhibitors of ELG1-dependent DNA repair in HEK293T cells. Potency, µM (doses to about 46.1 µM), without a hit: at the top dose activity change, negative = inhibition, actives largely listed as inhibitors. AID 504467. HEK293T ELG1-luciferase reporter, luminescence, 16 h; DNA damage induced by 5-fluorouridine. actives 2.3% (n = 330,000); further: on the % scale 0 is the no-effect control and ±100 the full control effect; nearly all actives have a fitted effect of over 55% in size
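DMSO vehicle served as the neutral condition. Each well held 2,000 cells given 5-fluorouridine plus compound; after 16 hr at 37 °C/5% CO2, ONE-Glo was added and luciferase measured 30 min later.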
ELG1 genotoxic: inducers of genotoxicity in HEK293T ELG1-luciferase cells; HEK293T ELG1-luciferase reporter, luminescence, 16 h; Potency, µM (highest dose often 46 µM), for the others: at the top dose activity change, positive = activation, usual class: activators; actives 1.3% (n = 330,000); AID 504466; further: % of control where 0% means no effect; nearly all actives have a fitted effect of over 60% in size
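Step 1: seed 2,000 HEK293T ELG1-luciferase cells per well. Step 2: add compound or DMSO, incubate 16 hr at 37 °C. Step 3: ONE-Glo, 30 min at room temperature, read luminescence.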
FLuc counter: inhibits or activates purified firefly luciferase, miR-21 counter-screen; purified FLuc, Km substrates, luminescence inhibition; Potency, µM (top dose mostly 57.5 µM), for inactives: at the highest dose activity change, negative = inhibition, hits mostly inhibitors; actives 6.9% (n = 360,000);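 further: plate controls were vehicle for no effect and reference inhibitor for full effect; nearly all actives have a fitted effect of over 55% in size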
Target sequence (P08659 whole entry, looked up): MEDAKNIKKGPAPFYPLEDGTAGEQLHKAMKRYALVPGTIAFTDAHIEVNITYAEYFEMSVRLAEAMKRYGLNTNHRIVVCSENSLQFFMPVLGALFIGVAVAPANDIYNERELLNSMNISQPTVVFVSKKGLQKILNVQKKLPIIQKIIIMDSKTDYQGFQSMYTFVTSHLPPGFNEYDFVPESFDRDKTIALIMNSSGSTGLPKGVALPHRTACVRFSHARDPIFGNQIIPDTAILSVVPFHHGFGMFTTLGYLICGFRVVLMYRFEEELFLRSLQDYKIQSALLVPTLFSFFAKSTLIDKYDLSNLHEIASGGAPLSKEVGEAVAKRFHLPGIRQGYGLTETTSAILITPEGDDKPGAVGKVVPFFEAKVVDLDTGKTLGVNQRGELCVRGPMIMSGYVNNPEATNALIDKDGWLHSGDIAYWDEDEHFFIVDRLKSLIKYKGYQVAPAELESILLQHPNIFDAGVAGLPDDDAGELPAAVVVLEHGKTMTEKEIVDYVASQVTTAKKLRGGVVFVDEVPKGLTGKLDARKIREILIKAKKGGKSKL
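Purified P. pyralis luciferase (10nM final) with 10uM D-luciferin and 10uM ATP (Km levels) in 50mM Tris acetate pH 7.5, 10mM Mg acetate, 0.01% Tween-20, 0.05% BSA; qHTS 6-point titration, ~60 µM downward; luminescence read.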
SMN2 splice up: SMN2 splice variant enhancement; HEK293 SMN2-luciferase splicing reporter, luminescence, 30-36 h; Potency, µM (top dose mostly 46.1 µM), inactives show at the highest dose activity change, positive = activation, most hits filed as activators; actives 2.8% (n = 210,000); further: % of control where 0% means no effect; nearly all actives have a fitted effect of over 55% in size
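HEK293 cells carry an SMN2 minigene-luciferase reporter in which exon 7 inclusion puts luciferase in frame. Cells were seeded at 2000 cells/well, attached for 10-12 hours, then exposed to compounds for 30-36 hours at 37C before ONE-Glo luminescence.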
NPC1 promoter act: NPC1 promoter activation; Huh7 NPC1 promoter luciferase reporter, 24 h; Potency, µM (series often up to 9.22 µM), inactives show top-dose activation, most hits filed as activators; actives 2.4% (n = 320,000); further: % of control where 0% means no effect; nearly all actives have a fitted effect of over 60% in size
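In 1536-well qHTS, Huh7 cells harboring an NPC1 promoter–luciferase construct received compound for 24 h; activation was quantified by luminescence following luciferase reagent addition.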
Rab9 promoter act: activators of Rab9 promoter; Huh7 Rab9 promoter-luciferase reporter, luminescence, 24 h; AID 485297; actives 2.8% (n = 320,000); Potency, µM (top dose mostly 9.22 µM), without a hit: at the top dose activation, negative = inhibition, most hits filed as activators; further: % of control where 0% means no effect; nearly all actives have a fitted effect of over 60% in size
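Cells were plated at 1500 per well in reduced-serum medium with 10% FBS and left 2 h. Compound in DMSO was then added for 24 h at 37 °C. Reporter signal was read by luminescence after 10 min with luciferase detection reagent.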
* = called active by the depositor; ? = inconclusive; . = not tested or not shown; [ ] = dose if it differs, or a comment. Shown are actives, neighbours in structure and some others; about 9.3% of the full set was active somewhere. The call rests on the fitted dose curve; in most records, active means well fitted curve in the direction sought with a large enough effect; inconclusive means small, poorly fitted or top-dose-only effect, or another doubt; inactive means no such curve, though single readings can be large; an effect the other way counts as inactive or inconclusive. Potency means the concentration at half of the fitted maximal effect.

SMILES	ELG1 repair inh	ELG1 genotoxic	FLuc counter	SMN2 splice up	NPC1 promoter act	Rab9 promoter act
CC(C)Oc1ccc(/C=C/C(=O)NCC2COc3ccccc3O2)cc1 (stereo unspecified)	-24%	-4%	15µM*	.	3%	-5%
NC(=O)CCn1c2ccccc2c2ccccc21	-14%	-4%	-3%	-2%	-1%	-18%
NNC(=O)CCc1ccc2ccc3ccccc3c2c1	.	.	.	-14%[9.22 µM]	.	.
COc1ccc(C(=O)N/N=C\c2coc3ccccc3c2=O)cc1	-13%	-7%	4.8µM*	.	-3%	-5%
COC(=O)Cc1ccc(NC(=O)c2ccccc2Cl)cc1	?	15%	15µM*	23%	2%	-2%
O=C(NCCc1ccccn1)c1ccc2nc(Cc3ccccc3F)oc2c1	?	4.6µM*	11µM*	.	2.8µM*	2µM*
COc1ccc2nc(NC(=O)CSc3ccccc3)sc2c1	?	?	17µM*	-11%	17%	13%
CSc1nc2ccc(S(=O)(=O)N3CCCCC3)cc2s1	10%	-2%	0%	-13%	-3%	-6%
N#Cc1c(Nc2ccccc2)sc(C(=O)c2ccccc2)c1N	-27%	-11%	0%	14%	-1%	-1%
CCn1nnc(-c2ccccc2NC(=O)c2cc(OC)c(OC)c(OC)c2)n1	16µM*	-8%	0%	4%	-5%	3%
CCC(C)NC(=O)C(Cc1ccccc1)n1cccc1 (stereo unspecified)	12%	-8%	8%	14%	-1%	-1%
N#Cc1cc2cc3c(cc2nc1SCC(=O)N1CCCC1)OCCO3	?	3%	3%	.	?	?
CC(=O)N1c2ccc3ccccc3c2C2C=CCC2C1c1ccc(Br)cc1 (stereo unspecified)	12%	-8%	-11%	-7%	0%	-2%
CC(C(=O)Nc1cccc([N+](=O)[O-])c1)n1nnc2ccccc21 (stereo unspecified)	-9%	-1%	3%	-28%	-1%	0%
CCN(C(=O)COC(=O)CCc1ccccc1OC)c1c(N)n(Cc2ccccc2)c(=O)[nH]c1=O	29%	4%	-2%	.	-1%	-9%
CCCC[C@H]1COCCS(=O)(=O)N1Cc1ccc(C)cc1	6%	-6%	-1%	.	-2%	4%
CCN(CC)S(=O)(=O)c1ccc2c(c1)N(CC(=O)Nc1c(C)cc(C)cc1C)C(=O)C1CCCN21 (stereo unspecified)	.	.	2%	.	.	.
CCn1nc(NC(=O)c2ccncc2)c2cc3cc(C)ccc3nc21	?	-3%	17µM*	32µM*	-1%	1%
CCN(CC)c1ccc(NC(=O)c2sc3nc(-c4ccccc4)cn3c2C)cc1	.	.	-11%	.	.	.
Cc1ccc(-c2nc(-c3cccnc3)no2)c(C)c1	?	5.2µM*	?	16µM*	2µM*	1.8µM*
Cc1sc2ncn3cnnc3c2c1C	?	-6%	-2%	-6%	3%	3%
COc1ccc(CNC(=O)C2(CC(=O)NC(C)(C)C)CCCC2)cc1	14%	-1%	-1%	.	-4%	3%
COc1ccc(S(=O)(=O)N(CC(=O)NCc2cccnc2)C2CCCCC2)cc1OC	-21%	-10%	-2%	.	1%	-4%
COc1cccc(Nc2nc(-c3sc(C)nc3C)cs2)c1	?	14%	19µM*	.	24%	26%
O=C(Nc1cccc2ccccc12)c1ccccc1	?	?	13µM*	-2%[9.22 µM]	?	3.5µM*
SMILES	ELG1 repair inh	ELG1 genotoxic	FLuc counter	SMN2 splice up	NPC1 promoter act	Rab9 promoter act
O=[N+]([O-])c1ccc(O)c(/C=N/NC2=NS(=O)(=O)c3ccccc32)c1	?	-4%	8.5µM*	-9%	4%	12%
COc1ccc(F)cc1S(=O)(=O)N1CCCN(S(=O)(=O)c2cc(F)ccc2OC)CC1	?	-7%	8%[2.3 µM]	-11%	-1%	0%
Cc1cccc(C(=O)NNC(=O)c2ccccc2C)c1	?	6%	?	12%	6%	5%
Cc1ccc(-n2nnc3ccccc3c2=O)cc1C	?	?	2%[2.3 µM]	14µM*	?	3.5µM*
O=C(OCC(=O)C12CC3CC(CC(C3)C1)C2)c1cccnc1Cl	3%	0%	17µM*	-4%	-5%	-1%
CC(=O)NCCOc1cccc(OCCNC(C)=O)c1	6%	0%	2%	-14%	-1%	2%
Cc1cc2nc(N3CCN(C(=O)c4cccs4)CC3)sc2cc1C	?	10%	?	.	4µM*	2.8µM*
COc1ccccc1NC(=O)c1cc2c(=O)n(Cc3cccs3)ccc2nc1C	.	.	-4%	.	.	.
COc1c(C)cc(C(=O)C2CCCN(Cc3ccc(Oc4ncccn4)cc3)C2)cc1C (stereo unspecified)	18µM*	-7%	-5%	.	0%	-7%
COc1ccccc1CNC(=O)c1ccccc1N	16%	4%	-15%	3%	1%	-13%
CCCc1ccc(OCc2ccc(C(=O)NN)o2)c(OC)c1	?	12%	-16%	.	2.2µM*	?
Cc1cc(C)c(C#N)c(SCc2nnc(-c3ccccc3[N+](=O)[O-])o2)n1	?	2.6µM*	21µM*	1.1µM*	1.4µM*	3.2µM*
O=C(Nc1ccc(Cl)cc1)c1cc(-c2cccs2)on1	14%	?	?	.	2%	5%
Brc1ccc(-c2nc(-c3cccnc3)no2)o1	?	?	17µM*	?	4µM*	2.8µM*
Cc1ccn2cc(-c3ccc(O)c(O)c3)nc2c1	?	3.3µM*	3µM*	.	?	17%
COCCCn1c(=O)c2ccccc2n(CC(=O)NC2CCCC2)c1=O	8%	-4%	1%	.	0%	4%
Nn1cnc2c(c1=O)C1(CCCCC1)Cc1ccccc1-2	-4%	-3%	4%	1%	1%	-3%
COc1cccc(C(=O)Nc2nnc(-c3cccs3)s2)c1	?	0.82µM*	1.9µM*	5.6µM*	?	3.2µM*
Cc1cccc(N2CCN(C(=O)c3cccc(N4C(=O)C5CC=CC(C)C5C4=O)c3)CC2)c1C (stereo unspecified)	23µM*	-10%	-1%	-27%	-1%	-3%
COc1ccc(C2C(C#N)=C(N)OC3=C2C(=O)CC(C)(C)C3)cc1Cn1cc([N+](=O)[O-])cn1 (stereo unspecified)	5%	3%	-1%	10%	1%	-4%
N#C/C(=C\c1cccs1)C(=O)Nc1nccs1	?	?	4.3µM*	?	3.5µM*	2.8µM*
CN(C)S(=O)(=O)c1cccc(C(=O)N=C2N=C3C=CC(Cl)=CN3Cc3ccccc32)c1	?	?	17µM*	.	2.5µM*	3.5µM*
CC1(C)CC(=O)c2c(O)cc(OCC(=O)N3CCN(c4ccccc4)CC3)cc2O1	-9%	-6%	15µM*	.	0%	0%
O=C(CS(=O)(=O)c1nc(-c2ccc(Cl)cc2)cn1-c1ccccc1)Nc1cccc(Cl)c1	.	.	?	13µM*	.	.
C=CCNC(=O)Nc1ccc(F)cc1F	-13%	0%	-1%	-11%	-1%	-1%
O=C(O)c1cc(-c2ccc(/C=N/N3C(=O)C4C5C=CC(CC5)C4C3=O)o2)ccc1Cl (stereo unspecified)	14%	3%	19µM*	.	1%	1%
